Each structure is given as a SMILES string. For part of these data: Entries with a potency or affinity are not part of this list.

Holding throughout (design): scale not given: direction of the effect not stated beside the values
Assay [1] deals with Protein translocase subunit SecA (Escherichia coli (strain K12)) (UniProt P10408). Kind of assay: Assay to Identify E. coli SecA ATPase Inhibitors. To be noted: 30 µM. Format: functional.
The target of assay [2] is T1, Ubiquitin-activating enzyme e1, putative (Leishmania donovani (strain BPK282A1)) (UniProt E9BSI1).
T1 sequence (whole entry): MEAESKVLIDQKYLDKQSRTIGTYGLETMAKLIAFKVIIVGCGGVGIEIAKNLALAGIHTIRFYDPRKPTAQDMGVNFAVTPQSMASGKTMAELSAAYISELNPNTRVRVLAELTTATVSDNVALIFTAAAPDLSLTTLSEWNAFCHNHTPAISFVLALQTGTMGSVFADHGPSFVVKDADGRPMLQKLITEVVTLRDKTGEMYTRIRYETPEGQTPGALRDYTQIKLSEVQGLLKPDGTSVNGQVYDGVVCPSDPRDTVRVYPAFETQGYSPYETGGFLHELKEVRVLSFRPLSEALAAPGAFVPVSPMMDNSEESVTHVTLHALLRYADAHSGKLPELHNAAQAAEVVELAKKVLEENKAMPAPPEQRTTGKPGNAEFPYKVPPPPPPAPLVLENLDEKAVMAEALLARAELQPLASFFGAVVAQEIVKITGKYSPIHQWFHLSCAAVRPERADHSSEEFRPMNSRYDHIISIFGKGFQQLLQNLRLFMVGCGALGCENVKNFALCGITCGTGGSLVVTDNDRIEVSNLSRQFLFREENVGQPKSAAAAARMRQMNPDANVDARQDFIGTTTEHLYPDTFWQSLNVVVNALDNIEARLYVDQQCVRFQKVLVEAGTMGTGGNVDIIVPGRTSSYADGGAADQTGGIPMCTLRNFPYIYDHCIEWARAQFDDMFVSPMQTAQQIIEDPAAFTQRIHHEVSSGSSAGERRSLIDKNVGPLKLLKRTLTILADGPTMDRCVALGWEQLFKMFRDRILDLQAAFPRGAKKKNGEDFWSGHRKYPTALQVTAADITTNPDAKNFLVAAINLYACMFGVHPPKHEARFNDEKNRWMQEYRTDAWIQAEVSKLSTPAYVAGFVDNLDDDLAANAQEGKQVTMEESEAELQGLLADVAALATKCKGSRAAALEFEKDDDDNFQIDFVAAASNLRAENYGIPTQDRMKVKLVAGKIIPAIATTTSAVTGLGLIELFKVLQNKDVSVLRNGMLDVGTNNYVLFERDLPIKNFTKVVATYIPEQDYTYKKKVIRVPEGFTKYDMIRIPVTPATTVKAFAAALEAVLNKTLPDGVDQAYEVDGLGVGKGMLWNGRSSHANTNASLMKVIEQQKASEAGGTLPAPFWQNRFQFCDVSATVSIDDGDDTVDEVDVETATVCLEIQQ
Kind of assay: Leishmania donovani Ubiquitin Activating Enzyme (LdE1). To be noted: 30 µM. Type of assay: functional.

The target in assay [3] is AMP-activated protein kinase, AMPK (Homo sapiens) (UniProt P54646+O43741+P54619+Q9UGJ0+Q9Y478+Q13131+Q9UGI9). Briefly: AMP-dependent Kinase enzyme assay. An in vitro enzyme assay that detects ADP turnover that is directly proportional to AMPK activity. This uses naive AMPK that is activated during the assay with MK-8722. Type of assay: functional. To be noted: 30 µM.
The target in assay [4] is Sialic acid-binding Ig-like lectin 9 (Homo sapiens) (UniProt Q9Y336). Kind of assay: Hs-Siglec9 ALPHAscreen SOP 20170721. To be noted: 10 µM.
Sialic acid-binding Ig-like lectin 9 (Homo sapiens), sequence (Q9Y336 whole entry): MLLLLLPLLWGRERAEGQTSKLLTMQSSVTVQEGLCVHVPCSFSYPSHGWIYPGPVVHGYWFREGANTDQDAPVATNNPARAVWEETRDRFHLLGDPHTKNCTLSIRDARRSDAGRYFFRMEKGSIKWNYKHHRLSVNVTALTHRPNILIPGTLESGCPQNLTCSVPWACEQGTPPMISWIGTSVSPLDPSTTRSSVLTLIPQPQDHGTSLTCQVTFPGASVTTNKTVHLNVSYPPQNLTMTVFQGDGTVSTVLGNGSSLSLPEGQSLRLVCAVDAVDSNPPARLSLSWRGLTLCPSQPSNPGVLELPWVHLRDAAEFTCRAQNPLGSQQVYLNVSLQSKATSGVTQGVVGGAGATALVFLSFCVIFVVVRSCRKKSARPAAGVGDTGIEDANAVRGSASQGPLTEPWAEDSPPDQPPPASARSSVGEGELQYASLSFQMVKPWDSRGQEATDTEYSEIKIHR
The next assay deals with Trypanosoma cruzi. Kind of assay: Trypanosoma cruzi phosphomannomutase and mannose-1-phosphate guanylyltransferase assay. To be noted: 10 µM. Format: functional.
In assay [5] the target is T2, Arginase-2, mitochondrial (Homo sapiens) (UniProt P78540).
T2 sequence (whole entry): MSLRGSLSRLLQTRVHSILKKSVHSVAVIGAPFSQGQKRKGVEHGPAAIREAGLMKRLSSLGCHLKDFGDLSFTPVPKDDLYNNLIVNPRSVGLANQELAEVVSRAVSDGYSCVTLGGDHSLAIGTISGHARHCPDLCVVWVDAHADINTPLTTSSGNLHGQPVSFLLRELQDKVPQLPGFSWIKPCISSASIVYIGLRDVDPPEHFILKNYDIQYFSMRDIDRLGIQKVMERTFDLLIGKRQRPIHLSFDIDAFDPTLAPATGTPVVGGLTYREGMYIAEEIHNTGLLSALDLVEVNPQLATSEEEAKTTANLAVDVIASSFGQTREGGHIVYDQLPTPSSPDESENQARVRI
Briefly: in vitro enzyme assay to detect the production of urea directly proportional to the activity of Arginase II. Further: in the data most compounds retested in dose-response had high values. Format: functional. To be noted: 33.3 µM.

The target in assay [6] is T3, Proteasome subunit beta (Trypanosoma cruzi) (UniProt O96673).
T3 sequence (whole entry): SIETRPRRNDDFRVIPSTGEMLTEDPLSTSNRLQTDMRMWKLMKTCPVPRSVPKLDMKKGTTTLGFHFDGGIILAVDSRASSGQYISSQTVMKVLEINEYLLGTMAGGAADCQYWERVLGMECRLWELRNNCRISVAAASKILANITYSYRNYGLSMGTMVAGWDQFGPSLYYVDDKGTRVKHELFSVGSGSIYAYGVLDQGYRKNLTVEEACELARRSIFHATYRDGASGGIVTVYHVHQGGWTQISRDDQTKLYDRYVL
Kind of assay: Trypanosoma cruzi proteasome chymotrypsin-like activity (TcProtChymo) assay. Further: in the data most compounds retested in dose-response had high values. Format: functional. To be noted: 9.37 µM.

The species named for the next assay is Homo sapiens. Kind of assay: To identify inhibition of the IFN signalling (Jak-Stat) pathway via expression of an eGFP reporter gene under the control of an IFN-stimulated response element (ISRE) containing MxA promoter. Type of assay: functional. To be noted: 30 µM.
In assay [7] the target is T4, Tyrosyl-tRNA synthetase, putative (Trypanosoma cruzi (strain CL Brener)) (UniProt Q4DSP6).
T4 sequence (whole entry): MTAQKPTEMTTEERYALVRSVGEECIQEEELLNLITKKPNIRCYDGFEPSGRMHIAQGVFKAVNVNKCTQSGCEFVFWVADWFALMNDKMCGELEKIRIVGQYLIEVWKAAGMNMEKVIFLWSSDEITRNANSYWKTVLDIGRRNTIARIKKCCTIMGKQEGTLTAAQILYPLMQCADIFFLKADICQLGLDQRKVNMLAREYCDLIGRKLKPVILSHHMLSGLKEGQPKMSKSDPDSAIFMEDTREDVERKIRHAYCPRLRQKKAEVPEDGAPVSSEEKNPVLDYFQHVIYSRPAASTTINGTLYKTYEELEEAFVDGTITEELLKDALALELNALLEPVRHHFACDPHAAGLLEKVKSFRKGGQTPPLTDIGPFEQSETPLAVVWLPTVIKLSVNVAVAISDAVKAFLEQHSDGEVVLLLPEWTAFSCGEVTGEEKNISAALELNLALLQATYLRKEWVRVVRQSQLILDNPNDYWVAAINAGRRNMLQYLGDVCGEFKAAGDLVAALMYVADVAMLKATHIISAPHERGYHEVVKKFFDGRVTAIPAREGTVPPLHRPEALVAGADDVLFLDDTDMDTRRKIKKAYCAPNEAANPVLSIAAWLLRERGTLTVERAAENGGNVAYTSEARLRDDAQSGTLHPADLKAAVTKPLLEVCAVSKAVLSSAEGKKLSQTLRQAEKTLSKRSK
Kind of assay: Trypanosoma cruzi tyrosyl tRNA synthetase (TcYRS) _High Tyrosine SOP. Further: in the data most compounds retested in dose-response had high values. Type of assay: functional. To be noted: 30 µM.

The target of assay [8] is T4, Tyrosyl-tRNA synthetase, putative (Trypanosoma cruzi (strain CL Brener)). Briefly: Trypanosoma cruzi tyrosyl tRNA synthetase (TcYRS) SOP. Format: functional. To be noted: 30 µM.
In assay [9] the target is Chromo domain-containing protein 1 (Saccharomyces cerevisiae (strain ATCC 204508 / S288c) (Baker's yeast)) (UniProt P32657). Kind of assay: ScCHD-1 Enzyme Inhibition Assay. Further: in the data most compounds retested in dose-response had high values. Format: functional. To be noted: 30 µM.
Chromo domain-containing protein 1 (Saccharomyces cerevisiae (strain ATCC 204508 / S288c) (Baker's yeast)), sequence (P32657 whole entry, the tested form may be a part): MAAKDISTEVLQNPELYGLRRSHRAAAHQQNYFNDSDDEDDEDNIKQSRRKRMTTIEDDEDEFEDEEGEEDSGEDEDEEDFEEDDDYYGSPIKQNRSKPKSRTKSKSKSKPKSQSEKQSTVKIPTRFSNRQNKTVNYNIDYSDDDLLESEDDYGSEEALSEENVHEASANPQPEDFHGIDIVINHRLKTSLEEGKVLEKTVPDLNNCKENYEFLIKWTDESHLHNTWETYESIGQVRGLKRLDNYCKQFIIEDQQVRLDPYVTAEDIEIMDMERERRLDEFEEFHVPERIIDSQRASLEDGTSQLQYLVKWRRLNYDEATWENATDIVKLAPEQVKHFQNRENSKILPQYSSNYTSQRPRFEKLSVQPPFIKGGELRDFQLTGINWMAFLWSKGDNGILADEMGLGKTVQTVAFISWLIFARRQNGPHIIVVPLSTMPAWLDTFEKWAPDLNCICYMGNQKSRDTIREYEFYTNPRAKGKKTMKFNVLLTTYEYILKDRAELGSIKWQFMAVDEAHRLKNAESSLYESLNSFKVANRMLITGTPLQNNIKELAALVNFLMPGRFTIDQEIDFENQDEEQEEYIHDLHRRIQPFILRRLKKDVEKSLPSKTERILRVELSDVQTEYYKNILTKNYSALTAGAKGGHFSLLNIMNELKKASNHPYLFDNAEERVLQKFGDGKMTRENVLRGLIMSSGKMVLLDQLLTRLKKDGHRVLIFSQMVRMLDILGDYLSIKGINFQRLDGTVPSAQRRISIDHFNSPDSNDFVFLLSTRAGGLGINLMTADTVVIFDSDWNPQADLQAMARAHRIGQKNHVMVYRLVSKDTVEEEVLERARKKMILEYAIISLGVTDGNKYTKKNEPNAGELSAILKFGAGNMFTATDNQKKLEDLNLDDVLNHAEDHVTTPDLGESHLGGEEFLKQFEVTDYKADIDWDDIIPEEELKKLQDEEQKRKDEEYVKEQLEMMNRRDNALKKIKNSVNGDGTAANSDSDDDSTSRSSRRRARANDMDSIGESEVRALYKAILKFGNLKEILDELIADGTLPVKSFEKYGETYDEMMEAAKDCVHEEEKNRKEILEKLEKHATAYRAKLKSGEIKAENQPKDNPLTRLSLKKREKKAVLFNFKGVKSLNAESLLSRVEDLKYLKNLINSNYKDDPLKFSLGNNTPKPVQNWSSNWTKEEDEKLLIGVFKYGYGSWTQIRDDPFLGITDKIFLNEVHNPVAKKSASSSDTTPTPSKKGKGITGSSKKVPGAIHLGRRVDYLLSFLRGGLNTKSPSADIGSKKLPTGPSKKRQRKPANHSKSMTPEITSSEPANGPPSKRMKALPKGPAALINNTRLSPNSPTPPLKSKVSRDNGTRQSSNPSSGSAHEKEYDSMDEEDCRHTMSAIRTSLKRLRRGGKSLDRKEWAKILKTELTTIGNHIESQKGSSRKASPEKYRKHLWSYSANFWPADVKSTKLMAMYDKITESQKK

Protein translocase subunit SecA (Escherichia coli (strain K12)), sequence (P10408 whole entry): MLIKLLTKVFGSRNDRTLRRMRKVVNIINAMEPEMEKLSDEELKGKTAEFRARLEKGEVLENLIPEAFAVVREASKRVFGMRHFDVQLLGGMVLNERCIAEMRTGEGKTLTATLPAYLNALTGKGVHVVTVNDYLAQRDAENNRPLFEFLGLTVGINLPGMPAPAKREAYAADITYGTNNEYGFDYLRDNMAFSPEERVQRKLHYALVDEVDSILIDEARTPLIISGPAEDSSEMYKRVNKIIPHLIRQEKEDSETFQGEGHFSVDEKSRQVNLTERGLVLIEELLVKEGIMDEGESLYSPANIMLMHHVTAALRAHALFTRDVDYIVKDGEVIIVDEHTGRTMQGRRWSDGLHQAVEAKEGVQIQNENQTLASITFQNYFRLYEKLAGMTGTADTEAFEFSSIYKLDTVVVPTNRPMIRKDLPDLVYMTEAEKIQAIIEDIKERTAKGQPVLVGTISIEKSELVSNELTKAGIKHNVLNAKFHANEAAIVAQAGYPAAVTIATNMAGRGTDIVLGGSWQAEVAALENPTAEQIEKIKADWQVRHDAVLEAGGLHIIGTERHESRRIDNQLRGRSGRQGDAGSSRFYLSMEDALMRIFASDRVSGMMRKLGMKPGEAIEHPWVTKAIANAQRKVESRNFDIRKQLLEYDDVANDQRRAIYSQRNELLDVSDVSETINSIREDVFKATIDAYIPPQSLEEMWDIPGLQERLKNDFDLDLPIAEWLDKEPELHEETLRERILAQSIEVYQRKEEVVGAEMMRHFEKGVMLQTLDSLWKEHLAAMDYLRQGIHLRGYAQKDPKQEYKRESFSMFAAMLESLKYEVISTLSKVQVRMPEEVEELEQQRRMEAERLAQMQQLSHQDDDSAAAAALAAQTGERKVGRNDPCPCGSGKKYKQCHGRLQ

Consider `CCc1noc(C(C)N(C)CC(=O)Nc2c(C)cccc2C)n1` (centres undefined), for which the Percent Effect in [1] worked out at 1.06%; in assay [2] it was 11%; in assay [3] it was 6.59%; in [4], 4.7%; in the assay with Trypanosoma cruzi it was 4.31%; in assay [5], 16.8%. In addition, the Percent Effect is 8.7% in [6]; -3.6% in the assay filed under Homo sapiens; 4.3% in assay [7]; 15% in [8]; -7.1% in assay [9].

In the case of `O=C(Nc1cccnc1)[C@H]1C[C@@H]2CN(C(=O)NC3CCCC3)C[C@H]1O2`, the Percent Effect in [1] was -0.299%; in assay [2], 13.5%; in [3], 5.36%; in assay [4], -10.3%; in the assay with Trypanosoma cruzi it was -6.94%; in assay [5], 6.69%. In addition, the Percent Effect was 24.5% in assay [6]; -1.23% in the assay listed under Homo sapiens; 0% in assay [7]; 15.4% in assay [8]; -0.793% in assay [9].

As to `O=C(Cc1ccc2c(c1)OCCO2)NCCc1nnc2n1CCC2`, the Percent Effect is -2.17% in assay [1]; 24.3% in assay [2]; 22.3% in assay [3]; -3.07% in assay [4]; 3.87% with Trypanosoma cruzi; -7.62% in [5]. In addition, the Percent Effect was 10.8% in assay [6]; 2.82% in the assay filed under Homo sapiens; 4.43% in [7]; 18.5% in [8]; -9.97% in assay [9].

`O=C([C@H]1C[C@H]2OCC[C@H]2N(C(=O)c2ccncc2)C1)N1CCCCO1`: the Percent Effect in [1] was -6.09%; in assay [2] it was 16%; in [3], -5.71%; in assay [4], -0.495%; in the assay with Trypanosoma cruzi, 6.56%; in assay [5], -43.9%. In addition, the Percent Effect in [6] is 6.33%; in the assay filed under Homo sapiens, -5.77%; in [7] it was 4.17%; in assay [8], 5%; in assay [9], -6.72%.

In the case of `Cc1ccc(CN2CCc3c(C(=O)N(C)C)nn(C)c3C2)s1`, the Percent Effect in assay [1] was -1.04%; in assay [2], 8.22%; in [3], -3.87%; in assay [4] it was 6.86%; in the assay on Trypanosoma cruzi, 5.95%; in assay [5], 0%. For the same compound, the Percent Effect is 18.6% in assay [6]; 6.25% in the assay filed under Homo sapiens; 8.33% in [7]; 11.1% in assay [8]; -4.79% in assay [9].

For `Cc1cccc(N2CCN(CCCNC(=O)c3nccn3C)CC2)c1`, the Percent Effect was -2.68% in assay [1]; 5.41% in [2]; -5.72% in [3]; -1.22% in assay [4]; 4.49% in the assay with Trypanosoma cruzi; 38.3% in assay [5]. In addition, the Percent Effect in [6] was 12.9%; in the assay filed under Homo sapiens it was 7.26%; in [7], 11.9%; in assay [8], 18.3%; in [9], -2.27%.

As for `COc1cccc2c1ccn2CCNC(=O)C(C)C`, the Percent Effect in [1] is -1.68%; in assay [2], 20%; in [3], 0.539%; in assay [4] it was 3.44%; in the assay on Trypanosoma cruzi, 0.393%; in assay [5] it was -1.94%. For the same compound, the Percent Effect in assay [6] is 18.5%; in the assay listed under Homo sapiens, 26.9%; in assay [7] it was 7.41%; in assay [8], 12.8%; in assay [9], -3.78%.

On to `Cc1csc(N2CCN(C(=O)CCc3nccs3)CC2)n1`, for which the Percent Effect in assay [1] is -6.78%; in assay [2], 8.11%; in assay [3], -8.38%; in assay [4], 7.91%; in the assay with Trypanosoma cruzi, 3.11%; in [5], -17.2%. For the same compound, the Percent Effect in assay [6] was 5.59%; in the assay filed under Homo sapiens, 11.7%; in assay [7], 12.3%; in assay [8], 28.4%; in assay [9], -11.1%.

Regarding `Cc1nc(CNCC2CCCN2c2cccnn2)cs1` (centres undefined), the Percent Effect in assay [1] was -2.04%; in assay [2], -2.63%; in assay [3], 1.93%; in [4], 0.202%; in the assay on Trypanosoma cruzi, -3.38%; in assay [5], 6.51%. Further, the Percent Effect in assay [6] is -1.84%; in the assay listed under Homo sapiens it was 14.7%; in assay [7], 2.45%; in [8] it was 0%; in assay [9] it was 4.5%.
